# TDP1 inh – qHTS Assay for Inhibitors of Tyrosyl-DNA Phosphodiesterase (TDP1); Tyrosyl-DNA phosphodiesterase 1 (Homo sapiens), Q9NUW8; recombinant TDP1, AlphaScreen DNA substrate cleavage; Potency, µM (top dose mostly 130 µM), for inactives: at the top dose activity change, negative = inhibition, usual class: inhibitors; 350,000 compounds, 0.28% hits; also: potency is read from the fitted curve at half-maximal effect; % is scaled to controls: 0 for no effect and ±100 for the full control effect; nearly all actives have a fitted effect of over 40% in size
# Target sequence (Q9NUW8 whole entry, looked up): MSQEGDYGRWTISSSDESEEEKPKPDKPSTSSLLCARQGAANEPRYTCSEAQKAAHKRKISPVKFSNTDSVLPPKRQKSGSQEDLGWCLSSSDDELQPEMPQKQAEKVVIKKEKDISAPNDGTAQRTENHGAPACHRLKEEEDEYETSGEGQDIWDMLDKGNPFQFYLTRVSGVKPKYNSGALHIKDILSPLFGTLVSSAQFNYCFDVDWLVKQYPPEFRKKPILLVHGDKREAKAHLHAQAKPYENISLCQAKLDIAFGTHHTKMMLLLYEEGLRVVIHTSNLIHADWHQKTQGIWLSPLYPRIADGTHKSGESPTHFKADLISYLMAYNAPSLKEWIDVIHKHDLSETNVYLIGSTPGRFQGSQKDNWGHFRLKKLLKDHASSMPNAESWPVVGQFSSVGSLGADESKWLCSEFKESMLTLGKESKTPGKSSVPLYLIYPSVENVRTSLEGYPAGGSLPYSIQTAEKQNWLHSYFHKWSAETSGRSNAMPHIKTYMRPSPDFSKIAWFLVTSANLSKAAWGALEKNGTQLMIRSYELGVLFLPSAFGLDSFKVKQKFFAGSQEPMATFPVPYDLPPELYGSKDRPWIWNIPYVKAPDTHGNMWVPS
#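 Signal: AlphaScreen proximity between streptavidin donor and anti-FITC acceptor beads on intact substrate. Reaction: Tdp1 1 nM, substrate 15 nM final, 5 min RT after 15 min compound preincubation.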
# TDP1 cell CPT – qHTS for Inhibitors of human tyrosyl-DNA phosphodiesterase 1 (TDP1): qHTS in cells in presence of CPT | 420,000 compounds, 12% hits | chicken DT40 Tdp1-/-;hTDP1 cells + 20 nM CPT, ATP luminescence, 48 h | Potency, µM (doses to about 46.2 µM), for the others: top-dose activity change, negative = growth inhibition, actives largely listed as inhibitors; also: potency is read from the fitted curve at half-maximal effect; % is scaled to controls: 0 for no effect and ±100 for the full control effect; nearly all actives have a fitted effect of over 55% in size
#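 Cell growth measured by CellTiter-Glo luminescence after a minimum 48 h, 37 C compound exposure with 20 nM CPT in Tdp1-knockout DT40 cells stably expressing hTDP1, seeded 400/well; qHTS titration format.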
# TGFb SMAD3 inh – qHTS for Inhibitors of TGF-b; HepG2 CAGA-GFP TGF-b/SMAD3 reporter, GFP fluorescence, 18 h; TGF-beta stimulated, 500 pg/mL final; Potency, µM (doses to about 46.1 µM), for the others: at the top dose activity, negative = inhibition, usual class: inhibitors; 410,000 compounds, 1.2% hits; AID 588855, 2011; also: potency is read from the fitted curve at half-maximal effect; % is scaled to controls: 0 for no effect and ±100 for the full control effect; nearly all actives have a fitted effect of over 65% in size
#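 First, reporter cells (HEPG2 CAGA-GFP) rested 2 h at 37 degrees C. Next, compounds were pinned in and TGF-beta added to 500 pg/mL final. After 18 h, GFP was imaged per cell and summed per well.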
# IL-1B inflam inh – qHTS for Inhibitors of Inflammasome Signaling: IL-1-beta AlphaLISA Primary Screen; THP-1 LPS/ATP IL-1B secretion, AlphaLISA, 16 h; hits give low values; activity change, % at 57.5 µM; 360,000 compounds, 4.7% hits; AID 743279, 2014; in the data active = activity change below about -50%; inconclusive = mostly about -30% to -49%; also: % is scaled to controls: 0 for no effect and ±100 for the full control effect
#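 THP-1 cells pretreated 1 hr with compounds (up to 57.5 uM final), then stimulated with LPS (250 ng/mL final) plus ATP (1.25 mM final); secreted IL-1B measured by AlphaLISA after 16 hr, decreased signal indicating inhibition.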
# HepG2 tox – qHTS for Inhibitors of TGF-b: Cytotox Counterscreen | 410,000 compounds, 0.76% hits | AID 588856, 2011 | HepG2 CAGA-GFP viability, ATP luminescence, 18 h | Potency, µM (top dose mostly 46.1 µM), inactives show top-dose activity change, negative = cytotoxicity, actives largely listed as cytotoxic; also: potency is read from the fitted curve at half-maximal effect
#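 CellTiter-Glo luminescence gave cytotoxicity after 18 hours at 37 degrees C. The cells were HepG2 CAGA-GFP in 1% FBS DMEM, stimulated with 500 pg/mL TGF-beta after compound addition. %Activity was normalised to no-cell wells (complete cell-killing) and DMSO (no toxicity), and curves were fitted and classified.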
# TDP1 cell noCPT – qHTS for Inhibitors of human tyrosyl-DNA phosphodiesterase 1 (TDP1): qHTS in cells in absence of CPT | DT40 Tdp1-/- hTDP1 cells, no CPT, ATP luminescence, 48 h | Potency, µM (series often up to 46.2 µM), for inactives: at the highest dose activity change, negative = growth inhibition, hits mostly inhibitors | 420,000 compounds, 15% hits; also: potency is read from the fitted curve at half-maximal effect; % is scaled to controls: 0 for no effect and ±100 for the full control effect; nearly all actives have a fitted effect of over 55% in size
#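 Chicken DT40 Tdp1-/- cells stably complemented with human TDP1 were seeded at 400 cells/well with DMSO in place of 20 nM camptothecin. After compound pinning, cells grew at least 48 hr at 37 °C; viability read by CellTiter-Glo luminescence.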
# Starred values were filed as active, the others as inactive; ? = inconclusive; . = no result given. The list is not random: actives were taken first. Their share in the collection is about 18%. Unless noted, calls follow the shape of the dose curve; as a rule, active = well fitted curve in the direction sought with a large enough effect; inconclusive = small, poorly fitted or top-dose-only effect, or another doubt; inactive = no such curve, though single readings can be large; an effect the other way counts as inactive or inconclusive.
SMILES,TDP1 inh,TDP1 cell CPT,TGFb SMAD3 inh,IL-1B inflam inh,HepG2 tox,TDP1 cell noCPT
O=c1ccc(-c2ccccc2)nn1Cc1ccccc1F,2%,-12%,4%,-62*,-10%,-19%
O=C(Nc1ccc(Br)cc1)C1CCCN(C2=NS(=O)(=O)c3ccccc32)C1 (configuration not stated),-2%,?,8%,22,-3%,-12%
Cc1ccc(Nc2nc3ccccc3o2)cc1F,-2%,8.2µM*,4%,35,-10%,10µM*
CCC1CCCCN1CCCNC(=O)CCC(=O)N1CCOc2ccccc21 (configuration not stated),.,5%,3%,-18,-18%,3%
CC1CCN(CC(O)COCCC23CC4CC(CC(C4)C2)C3)CC1 (configuration not stated),0%,21µM*,-19%,?,-31%,21µM*
CCN(CC)c1nc(SCCOC(=O)Nc2ccccc2)nc(N(CC)CC)n1,5%,18µM*,?,-20,-24%,?
CC12CCC(C(=O)N3CCC(Cc4ccccc4)CC3)(C(=O)C1=O)C2(C)C (configuration not stated),5%,11%,-4%,-102*,-9%,?
CC(C)(C)N(NC(=O)Nc1ccc(Cl)c(Cl)c1)C(=O)c1ccccc1,2%,18µM*,?,-51*,-19%,18µM*
COC(=O)c1c(NC(=O)c2ccccc2C(=O)O)sc2c1CCC2,.,-12%,-3%,5,-3%,-8%
Cc1ccc(S(=O)(=O)N(CC(=O)Nc2cccc([N+](=O)[O-])c2)C(=O)N2CCN(C)CC2)cc1,.,1%,-2%,-8,7%,-8%
CCOc1ccccc1NC(=O)C1CCCN(S(=O)(=O)c2ccc3c(c2)C(C)(C)C(=O)N3C)C1 (configuration not stated),.,18µM*,2%,-4,-2%,?
COc1cc(C(=O)C(=O)N2CCC(Cc3ccccc3)CC2)cc2ccccc12,.,16µM*,.,2,.,23µM*
O=C1c2cccc(NCCCNCCO)c2C(=O)c2cccc(NCCCNCCO)c21,.,5.8µM*,16µM*,-103*,-65%,5.8µM*
COc1ccc(Nc2ncnc3c2cnn3Cc2ccccc2)cc1,0%,?,-9%,-54*,-32%,?
COc1ccc(NC(=O)c2c3c(nc4ccccc24)CCN(Cc2ccccc2)C3)c(OC)c1,8%,16µM*,?,-14,-22%,?
CCN(CC(=O)NCc1ccc(F)cc1)C(=O)CN1CCN(c2cc(Cl)ccc2C)CC1,1%,?,-25%,-12,-28%,?
CCc1ccc(OCC(=O)N/N=C(\C)c2ccc3c(c2)OCCO3)cc1,1%,3%,2%,12,4%,-6%
O=C(N/N=C/c1cccc([N+](=O)[O-])c1O)C(O)(c1ccccc1)c1ccccc1,5%,?,-7%,38,-25%,26µM*
Cc1ccc(CSCC(=O)N2CCN(c3cc(Cl)ccc3C)CC2)cc1,-5%,?,?,.,-44%,?
O=C(Nc1ccc(Br)cc1)c1cccc(S(=O)(=O)Nc2ccc(Br)cc2)c1,6%,.,.,.,.,.
CCn1cc(S(=O)(=O)c2ccc(C)cc2)c(=O)c2cc(F)c(N3CCN(C)CC3)cc21,2%,-9%,-6%,4,-6%,-12%
Cc1ccc(C(=O)Nc2ccc(N3CCN(C(=O)c4ccco4)CC3)cc2)c(Cl)c1,.,?,?,?,-6%,13µM*
Cc1cccc(NS(=O)(=O)c2ccc3c(c2)CCN3C(=O)C2CC2)c1C,-7%,21µM*,-28%,.,-5%,23µM*
Cc1cccc(-c2ccc3[nH]c4c(c3c2)CCN2C[C@@H]([C@H](C)O)[C@@H](N(C)C(=O)Nc3ccc(F)cc3)C[C@@H]42)c1,.,16µM*,?,-23,-116%,18µM*
Cc1n[nH]c(C)c1CCCCOc1ccccc1[N+](=O)[O-],.,21µM*,-28%,-13,-30%,?
SMILES,TDP1 inh,TDP1 cell CPT,TGFb SMAD3 inh,IL-1B inflam inh,HepG2 tox,TDP1 cell noCPT
CN1CCC(N(C)C(=O)c2cccc(S(=O)(=O)N3CCc4ccccc43)c2)CC1,-2%,-15%,-3%,-24,-3%,-8%
CC[C@H](C)/C=C/C1=CC2=C(Cl)C(=O)[C@@]3(C)OC(=O)C(C(=O)[C@H](C)[C@@H](C)O)=C3C2=CO1,.,?,?,-3,-61%,18µM*
N#CC1=C(N)Oc2n[nH]c(-c3ccccc3)c2C1c1ccsc1 (configuration not stated),1%,?,0%,40,1%,12µM*
Cc1ccccc1OCC(=O)NCC(=O)OCC(=O)c1ccc2c(c1)CCCC2,1%,-28%,16%,.,22%,-10%
O=C(Nc1ccccn1)c1sc2cccc(F)c2c1Cl,1%,-1%,-19%,32,-27%,-13%
CC(=O)Nc1ccc(NC(=O)C(=O)N/N=C/c2cccnc2)cc1,1%,-1%,-1%,35,-15%,1%
O=C(NCc1ccc(F)cc1)C1CCN(S(=O)(=O)c2ccc(N3CCCC3=O)cc2)CC1,.,?,-10%,9,-31%,16µM*
